# Assay outcomes (PubChem)
# ATXN viability – cell viability loss in ATXN counter-screen. Potency, µM (doses to about 56.7 µM), most hits filed as cytotoxic. S2 cells (HEK-293 line with an ATXN2-luciferase reporter) viability, CellTiter-Fluor protease fluorescence, 24 h. 0.49% of 400,000 active; note: nearly all actives have a fitted effect of over 40% in size
# DT40 TDP1 CPT – DT40-hTDP1 cell growth loss with CPT | AID 686979 | 12% of 420,000 active | chicken DT40 Tdp1-/-;hTDP1 cells + 20 nM CPT, ATP luminescence, 48 h | Potency, µM (doses to about 46.2 µM), usual class: inhibitors; note: nearly all actives have a fitted effect of over 55% in size
#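 Cell growth measured by CellTiter-Glo luminescence after a minimum 48 h, 37 C compound exposure with 20 nM CPT in Tdp1-knockout DT40 cells stably expressing hTDP1, seeded 400/well; qHTS titration format.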
# TGFb inhibitor – inhibitors of TGF-b signaling; HepG2 CAGA-GFP TGF-b/SMAD3 reporter, GFP fluorescence, 18 h; TGF-beta stimulated, 500 pg/mL final; Potency, µM (highest dose often 46.1 µM), most hits filed as inhibitors; 1.2% of 410,000 active; AID 588855; note: nearly all actives have a fitted effect of over 65% in size
#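 Read-out: total well GFP (ex488/em500-530) summed from mean per-cell fluorescence. Cells: HEPG2 CAGA-GFP, 1% FBS DMEM, 18 h at 37 degrees C with 500 pg/mL final TGF-beta. Unstimulated wells served as the full-inhibition control; stimulated DMSO wells = 0%.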
# HepG2 viability – kills HepG2 cells in TGF-b inhibitor counter-screen. AID 588856. 0.76% of 410,000 active. Potency, µM (highest dose often 46.1 µM), hits mostly cytotoxic. HepG2 CAGA-GFP viability, ATP luminescence, 18 h
#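 HepG2 CAGA-GFP cells (1000/well, DMEM with 1% FBS) received compound, then TGF-beta at 500 pg/mL final, and were incubated 18 hours at 37 degrees C. Viability was read by CellTiter-Glo luminescence. Media-only wells were set as complete cell-killing and DMSO as no toxicity.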
# ATXN2 expr inh – ATXN2 expression inhibition; 0.72% of 360,000 active; Potency, µM (titrated, usually from 57 µM), usual class: inhibitors; HEK-293 ATXN2-luciferase reporter, luminescence, 24 h; note: nearly all actives have a fitted effect of over 55% in size
#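 ATXN2-luciferase reporter cells (luciferase flanked by upstream and downstream ATXN2 gene portions) were treated 24 h at 37 °C with compounds at up to 57 uM. SteadyGlo luminescence gave expression; GF-AFC fluorescence gave viability.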
# DT40 TDP1 no CPT – qHTS for Inhibitors of human tyrosyl-DNA phosphodiesterase 1 (TDP1): qHTS in cells in absence of CPT; DT40 Tdp1-/- hTDP1 cells, no CPT, ATP luminescence, 48 h; Potency, µM (titrated, usually from 46.2 µM), actives largely listed as inhibitors; 15% of 420,000 active; note: nearly all actives have a fitted effect of over 55% in size
#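 Luminescent ATP content (CellTiter-Glo) served as the growth readout. Knockout chicken DT40 cells expressing human TDP1 were exposed to compounds without camptothecin for a minimum 48 hr at 37 °C.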
# A number is an active result; - = inactive; ? = inconclusive; . = no result given; ! = not active in a repeat; [ ] = remark or other dose. Hits are enriched below; roughly 17% of the tested compounds scored in any of these assays. Calls come from the whole dose curve; as a rule, active = well fitted curve in the direction sought with a large enough effect; inconclusive = small, poorly fitted or top-dose-only effect, or another doubt; inactive = no such curve, though single readings can be large; an effect the other way counts as inactive or inconclusive.
SMILES,ATXN viability,DT40 TDP1 CPT,TGFb inhibitor,HepG2 viability,ATXN2 expr inh,DT40 TDP1 no CPT
CCOC(=O)C(C)OC(=O)C1=C(C)NC(=O)NC1c1ccc2c(c1)OCO2 (stereo unspecified),?,3.66µM,?,-,-,4.11µM
CCN(CCn1cccn1)C(=O)c1cc(COc2ccccc2SC)on1,-,?,-,-,-,?
CC(NC(=S)Nc1ccc(S(=O)(=O)N2CCOCC2)cc1)C1CC2CCC1C2 (stereo unspecified),-,?,?,-,-,29.1µM
COc1ccccc1N(Cc1cc(=O)[nH]c2ccccc12)C(C)=O,-,-,-,-,.,-
CCOc1ccccc1N1CCN(C(=O)c2c(-c3c(F)cccc3Cl)noc2C)CC1,-,?,-,-,-,?
Cc1ccc(OCCC(=O)NNC(=O)c2nn(C)c(=O)c3ccccc23)cc1,-,?,-,-,-,-
Cc1ccccc1OCC(=O)NCCNC(=O)c1ccccn1,-,-,-,-,-,-
COc1ccc(C(=O)NCC(c2cccnc2)N2CCc3ccccc3C2)cc1OC (stereo unspecified),.,16.4µM,-,-,.,?
COC(=O)c1ccc(Cl)cc1N(Cc1c(F)cccc1Cl)S(C)(=O)=O,-,?,-,-,-,?
CC(=O)c1cccc(-c2ccnc3c2CC(C(=O)Nc2cccc(C(F)(F)F)c2)O3)c1 (stereo unspecified),?,25.9µM,-,-,-,13µM
CCOC(=O)CC1(NC(=O)C2CCC(=O)N(Cc3ccccc3F)C2)CCCCC1 (stereo unspecified),-,?,-,-,-,?
O=C(c1cccc(F)c1)N1CCN(c2cccc(C(F)(F)F)c2)CC1,-,?,-,-,-,?
COc1ccc(N=C2SCC(=O)N2C)cc1,-,-,-,-,.,-
Cc1ccc(OCC(=O)Nc2ccncc2)c(C)c1,?,21µM,?,-,-,8.2µM
Nc1nc(C(F)(F)F)c(Br)c(=O)n1N,-,-,-,-,-,-
CCS(=O)(=O)N1CCC(C(=O)NCCCN2CCN(c3ccccc3F)CC2)CC1,-,-,-,-,-,-
COc1ccc(SCc2noc(C(=O)NC(C)C)c2C(=O)O)cc1,-,-,-,-,-,-
CC1=C(C(=O)OCCCBr)C(c2ccc3c(c2)OCO3)NC(=O)N1 (stereo unspecified),-,25.9µM,-,-,-,23.1µM
Cc1ccc(-c2nc3ccccc3s2)cc1NC(=S)NC(=O)/C=C/c1ccco1,?,?,-,-,-,13µM
Cc1ccc(-c2nnc(N3CCCCC3)c3ccccc23)cc1,?,?,-,-,-,23µM
Cc1nc(N2CCCC2)ncc1C(=O)NCc1ccc(Cl)cc1,-,-,?,-,-,?
Cc1cc(-c2ccc(S(=O)(=O)N(C)c3ccc(C)c(C)c3)s2)on1,?,3.26µM,?,-,.,4.11µM
CCN1C=CC(=C2C(=O)c3ccccc3C2=O)C=C1,?,16.4µM,-,-,1.12µM,14.6µM
Clc1ccc(-c2nc3c4ccccc4ccn3c2Cc2ccccc2)cc1,-,16µM,-,-,-,10µM
CC(=O)c1cc(-c2ccccc2)n(CCC(=O)NC(C)c2ccccc2)c1C (stereo unspecified),.,?,-,-,.,?
SMILES,ATXN viability,DT40 TDP1 CPT,TGFb inhibitor,HepG2 viability,ATXN2 expr inh,DT40 TDP1 no CPT
COc1cc(-c2cc(NC(C)=O)c3ncc(-c4ccc(F)cc4)n3c2)cc(OC)c1OC,?,?,-,-,-,15µM
O=[N+]([O-])c1ccc(N/N=C\c2cccn2-c2ccccc2)nc1,-,12µM,?,-,?,?
CCN(CC(=O)NCc1cccs1)C(=O)c1ccc(NS(=O)(=O)c2ccc(F)cc2)cc1,-,-,-,-,-,-
Cc1c(C(=O)Nc2cccc(F)c2)cnn1-c1ccccc1,-,18.4µM,-,-,-,14.6µM
Cc1ccc(OCCn2cc(/C=N/NC(=O)c3ccncc3)c3ccccc32)cc1,.,?,?,-,?,23µM
COc1ccc(C(C)=O)cc1CSc1nc2ccccc2c(=O)n1-c1cccc(C)c1,?,18µM,-,-,?,18µM
CCC1=Nc2cc(C(=O)NC3CCCC3)ccc2Sc2ccc(Br)cc21,.,0.73µM,?,-,.,0.73µM
NC(=O)[C@@H]1CCCN1C(=O)CC1(c2cccc(F)c2)CC(=O)N(C2CCCC2)C1=O (stereo partly specified),-,-[9.04 µM],.,.,.,-
CC(C)Cc1ccc(-c2cc3nc(NCCOc4ccccc4)ccn3n2)cc1,-,?,?,-,-,?
COc1ccc(CN2CCOCCOCCN(Cc3ccc(OC)cc3)CCOCCOCC2)cc1,-,?,-,-,?,29µM
OC(CNCc1ccccc1)(c1ccccc1)c1ccccc1,?,-,-,-,.,?
